Laboratory results published in the supplement of paper PMC10849652.
Targets with a hit are over-represented here; the source holds about 8,800 in all. About 0.5% of all pairs of compound and target were hits. Values without a mark were called inactive.

Assays:
Experiment in all cases: log2 fold change, soluble protein after heating vs DMSO (PISA); higher = thermal stabilisation; K562 lysate, 10 uM; active = over 0.2 and 3.5 SD of the protein, either way, in both replicates (recomputed)
vemurafenib = compound: CCCS(=O)(=O)Nc1ccc(F)c(C(=O)c2c[nH]c3ncc(-c4ccc(Cl)cc4)cc23)c1F [vemurafenib]
How it was run: (§1)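 A 30 min treatment with 10 μM compound was applied to crude K562 extract at 1 mg/mL protein in PBS pH 7.4 with 1 mM MgCl2. Heating for 3 min spanned 48°C-58°C, after which aliquots were pooled, adjusted to 0.5% NP-40 at 4°C and spun at 21,000xg for 90 min. TMTpro 16plex LC-MS/MS of the supernatant, with channel sums equalised, gave values recorded as log-two fold change in thermal stability against solvent controls, from duplicates.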

[1] = compound: CCCS(=O)(=O)Nc1ccc(F)c(C(=O)c2c[nH]c3ncc(Cl)cc23)c1F
How it was run: as §1

barasertib = compound: CCN(CCCOc1ccc2c(Nc3cc(CC(=O)Nc4cccc(F)c4)[nH]n3)ncnc2c1)CCOP(=O)(O)O [barasertib]
How it was run: as §1

[2] = compound: CC[C@@H]1C(=O)N(C)c2cnc(Nc3ccc(C(=O)NC4CCN(C)CC4)cc3OC)nc2N1C1CCCC1
How it was run: as §1

volasertib = compound: CC[C@@H]1C(=O)N(C)c2cnc(Nc3ccc(C(=O)N[C@H]4CC[C@H](N5CCN(CC6CC6)CC5)CC4)cc3OC)nc2N1C(C)C [volasertib]
How it was run: as §1

[3] = compound: CCn1c(C(=O)N(C2CC2)C2CC2)cc2c3c(ncn3C)c(Nc3cc(C)n(C)n3)nc21
How it was run: as §1

[4] = compound: CCn1cc(-c2ccnc3[nH]c(-c4cccc(CN(C)C)c4)cc23)c(-c2ccc(NC(=O)N(C)C)cc2)n1
How it was run: as §1

[5] = compound: CN1CCC(CNc2ccc3ncc(-c4cccc(OC(F)(F)F)c4)n3n2)CC1
How it was run: as §1

saracatinib = compound: CN1CCN(CCOc2cc(OC3CCOCC3)c3c(Nc4c(Cl)ccc5c4OCO5)ncnc3c2)CC1 [saracatinib]
How it was run: as §1

sotrastaurin = compound: CN1CCN(c2nc(C3=C(c4c[nH]c5ccccc45)C(=O)NC3=O)c3ccccc3n2)CC1 [sotrastaurin]
How it was run: as §1

alvocidib = compound: CN1CC[C@H](c2c(O)cc(O)c3c(=O)cc(-c4ccccc4Cl)oc23)[C@H](O)C1 [alvocidib]
How it was run: as §1

Tubastatin A = compound: CN1CCc2c(c3ccccc3n2Cc2ccc(C(=O)NO)cc2)C1 [Tubastatin A]
How it was run: as §1

[6] = compound: CNC(=O)C1=CC=CC=C1NC2=NC(=NC=C2Cl)NC3=C(C=C(C=C3)N4CCOCC4)OC
How it was run: as §1

defactinib = compound: CNC(=O)c1ccc(Nc2ncc(C(F)(F)F)c(NCc3nccnc3N(C)S(C)(=O)=O)n2)cc1 [defactinib]
How it was run: as §1

[7] = compound: CNc1nc(-c2ccc3c(N)n[nH]c3c2)cc(N2C[C@@H](C(=O)NC3CCCCC3)CC[C@H]2C)n1
How it was run: as §1

encorafenib = compound: COC(=O)N[C@@H](C)CNc1nccc(-c2cn(C(C)C)nc2-c2cc(Cl)cc(NS(C)(=O)=O)c2F)n1 [encorafenib]
How it was run: as §1

[8] = compound: COC(=O)[C@H](CCSC)NC(=O)C1=C(C=C(C=C1)NC[C@H](CS)N)C2=CC=CC=C2
How it was run: as §1

alisertib = compound: COc1cc(Nc2ncc3c(n2)-c2ccc(Cl)cc2C(c2c(F)cccc2OC)=NC3)ccc1C(=O)O [alisertib]
How it was run: as §1

[9] = compound: COc1cc2nc(-c3cc(F)ccc3O)nc(N[C@@H]3CNC[C@H]3C(C)(C)O)c2cc1OC
How it was run: as §1

gefitinib = compound: COc1cc2ncnc(Nc3ccc(F)c(Cl)c3)c2cc1OCCCN1CCOCC1 [gefitinib]
How it was run: as §1

Sequence of UniProt Q08J23 (Q08J23 whole entry, looked up): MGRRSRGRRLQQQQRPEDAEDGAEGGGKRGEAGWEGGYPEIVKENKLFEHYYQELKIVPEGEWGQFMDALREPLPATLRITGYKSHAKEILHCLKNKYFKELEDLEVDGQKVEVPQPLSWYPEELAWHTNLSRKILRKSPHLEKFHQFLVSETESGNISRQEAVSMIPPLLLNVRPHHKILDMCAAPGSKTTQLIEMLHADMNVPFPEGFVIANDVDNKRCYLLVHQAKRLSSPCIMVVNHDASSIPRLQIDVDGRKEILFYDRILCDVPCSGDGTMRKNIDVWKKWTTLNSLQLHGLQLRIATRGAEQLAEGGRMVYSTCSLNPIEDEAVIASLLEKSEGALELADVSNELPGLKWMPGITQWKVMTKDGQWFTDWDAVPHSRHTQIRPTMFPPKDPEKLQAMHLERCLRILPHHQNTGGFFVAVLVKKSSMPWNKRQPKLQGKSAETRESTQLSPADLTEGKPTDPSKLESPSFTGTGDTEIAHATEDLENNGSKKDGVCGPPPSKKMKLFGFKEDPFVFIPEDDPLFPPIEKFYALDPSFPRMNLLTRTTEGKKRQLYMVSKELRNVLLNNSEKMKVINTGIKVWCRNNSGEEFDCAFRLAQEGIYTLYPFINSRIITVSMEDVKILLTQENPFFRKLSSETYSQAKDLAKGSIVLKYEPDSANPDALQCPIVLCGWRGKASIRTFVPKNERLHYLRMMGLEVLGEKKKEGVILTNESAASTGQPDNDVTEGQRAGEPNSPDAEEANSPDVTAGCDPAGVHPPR
Sequence of UniProt P52701 (P52701 whole entry, looked up): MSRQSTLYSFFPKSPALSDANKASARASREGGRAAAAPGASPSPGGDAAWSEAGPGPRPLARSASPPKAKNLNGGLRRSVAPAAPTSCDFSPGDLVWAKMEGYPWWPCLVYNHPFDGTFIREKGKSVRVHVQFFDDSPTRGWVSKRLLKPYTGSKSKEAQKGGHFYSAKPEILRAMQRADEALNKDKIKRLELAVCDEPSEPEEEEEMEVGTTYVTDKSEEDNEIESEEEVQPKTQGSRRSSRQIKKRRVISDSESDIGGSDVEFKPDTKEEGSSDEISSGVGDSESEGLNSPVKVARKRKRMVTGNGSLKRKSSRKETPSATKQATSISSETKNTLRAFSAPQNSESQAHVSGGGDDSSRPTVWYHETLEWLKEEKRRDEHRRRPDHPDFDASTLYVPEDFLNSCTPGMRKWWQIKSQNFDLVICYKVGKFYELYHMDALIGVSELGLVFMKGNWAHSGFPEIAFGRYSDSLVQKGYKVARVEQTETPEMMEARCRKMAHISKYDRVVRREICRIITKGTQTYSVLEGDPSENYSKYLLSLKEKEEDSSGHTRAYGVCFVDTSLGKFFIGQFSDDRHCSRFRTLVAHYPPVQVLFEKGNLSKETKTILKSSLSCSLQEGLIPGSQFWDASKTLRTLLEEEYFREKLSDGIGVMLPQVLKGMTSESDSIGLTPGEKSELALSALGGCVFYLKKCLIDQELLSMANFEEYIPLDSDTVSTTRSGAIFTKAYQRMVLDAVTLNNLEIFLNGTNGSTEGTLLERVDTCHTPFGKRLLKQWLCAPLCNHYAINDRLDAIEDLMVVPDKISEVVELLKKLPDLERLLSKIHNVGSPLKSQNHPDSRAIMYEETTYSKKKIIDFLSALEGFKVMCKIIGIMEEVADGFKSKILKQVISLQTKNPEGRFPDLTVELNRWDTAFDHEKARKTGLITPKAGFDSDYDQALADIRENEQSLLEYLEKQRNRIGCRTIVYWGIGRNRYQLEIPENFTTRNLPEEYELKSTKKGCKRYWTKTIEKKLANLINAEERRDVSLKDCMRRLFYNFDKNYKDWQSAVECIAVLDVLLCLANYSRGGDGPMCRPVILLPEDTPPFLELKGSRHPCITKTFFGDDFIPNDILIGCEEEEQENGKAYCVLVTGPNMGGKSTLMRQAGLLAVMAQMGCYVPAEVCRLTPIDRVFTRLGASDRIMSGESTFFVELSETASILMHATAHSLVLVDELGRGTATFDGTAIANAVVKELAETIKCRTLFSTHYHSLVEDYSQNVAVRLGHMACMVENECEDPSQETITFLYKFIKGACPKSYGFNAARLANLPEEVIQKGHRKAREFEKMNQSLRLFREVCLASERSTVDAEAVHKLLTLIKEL
Sequence of UniProt Q01968 (Q01968 whole entry, looked up): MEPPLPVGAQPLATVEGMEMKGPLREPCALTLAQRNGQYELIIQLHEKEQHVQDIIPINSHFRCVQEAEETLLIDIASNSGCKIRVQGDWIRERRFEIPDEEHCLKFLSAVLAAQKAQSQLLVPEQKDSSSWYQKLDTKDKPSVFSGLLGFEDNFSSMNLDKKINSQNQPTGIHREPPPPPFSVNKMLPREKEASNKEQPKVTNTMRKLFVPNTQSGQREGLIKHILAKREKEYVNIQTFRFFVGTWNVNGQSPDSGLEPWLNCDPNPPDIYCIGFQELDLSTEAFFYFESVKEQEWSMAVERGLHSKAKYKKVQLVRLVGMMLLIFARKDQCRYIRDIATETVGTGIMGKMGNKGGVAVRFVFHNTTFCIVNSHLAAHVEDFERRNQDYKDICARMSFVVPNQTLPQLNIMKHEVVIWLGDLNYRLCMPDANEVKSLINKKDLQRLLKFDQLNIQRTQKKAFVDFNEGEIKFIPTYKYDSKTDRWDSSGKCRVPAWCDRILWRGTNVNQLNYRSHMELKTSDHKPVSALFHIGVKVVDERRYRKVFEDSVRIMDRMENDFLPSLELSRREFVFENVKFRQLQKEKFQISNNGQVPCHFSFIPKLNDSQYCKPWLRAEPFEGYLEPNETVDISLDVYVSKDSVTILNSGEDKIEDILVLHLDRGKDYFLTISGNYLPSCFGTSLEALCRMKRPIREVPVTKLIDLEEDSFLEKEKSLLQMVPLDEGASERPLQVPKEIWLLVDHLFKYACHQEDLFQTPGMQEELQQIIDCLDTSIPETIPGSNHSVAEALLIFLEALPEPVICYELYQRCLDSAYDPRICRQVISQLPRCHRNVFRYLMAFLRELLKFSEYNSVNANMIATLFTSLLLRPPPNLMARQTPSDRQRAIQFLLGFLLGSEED
Sequence of UniProt Q99417 (Q99417 whole entry, looked up): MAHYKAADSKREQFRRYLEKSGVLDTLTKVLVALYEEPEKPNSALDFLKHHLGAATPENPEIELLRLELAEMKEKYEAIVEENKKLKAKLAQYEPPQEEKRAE
Sequence of UniProt Q8TE04 (Q8TE04 whole entry, looked up): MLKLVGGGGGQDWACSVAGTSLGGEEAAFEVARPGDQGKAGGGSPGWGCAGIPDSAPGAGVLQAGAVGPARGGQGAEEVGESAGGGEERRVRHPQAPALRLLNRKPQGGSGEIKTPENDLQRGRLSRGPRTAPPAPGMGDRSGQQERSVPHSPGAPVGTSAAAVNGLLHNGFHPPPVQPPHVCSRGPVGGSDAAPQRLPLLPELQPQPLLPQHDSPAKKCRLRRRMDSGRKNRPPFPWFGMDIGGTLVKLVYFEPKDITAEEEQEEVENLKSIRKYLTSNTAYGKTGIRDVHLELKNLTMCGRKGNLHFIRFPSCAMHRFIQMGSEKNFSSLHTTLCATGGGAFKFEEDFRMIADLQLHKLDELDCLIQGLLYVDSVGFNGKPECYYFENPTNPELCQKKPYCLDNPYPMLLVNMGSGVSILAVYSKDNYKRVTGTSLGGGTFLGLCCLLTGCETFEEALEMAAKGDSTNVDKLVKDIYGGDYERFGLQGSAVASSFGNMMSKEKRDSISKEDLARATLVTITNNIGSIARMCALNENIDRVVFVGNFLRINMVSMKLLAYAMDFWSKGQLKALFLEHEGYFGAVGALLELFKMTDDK
Sequence of UniProt Q9BZD4 (Q9BZD4 whole entry, looked up): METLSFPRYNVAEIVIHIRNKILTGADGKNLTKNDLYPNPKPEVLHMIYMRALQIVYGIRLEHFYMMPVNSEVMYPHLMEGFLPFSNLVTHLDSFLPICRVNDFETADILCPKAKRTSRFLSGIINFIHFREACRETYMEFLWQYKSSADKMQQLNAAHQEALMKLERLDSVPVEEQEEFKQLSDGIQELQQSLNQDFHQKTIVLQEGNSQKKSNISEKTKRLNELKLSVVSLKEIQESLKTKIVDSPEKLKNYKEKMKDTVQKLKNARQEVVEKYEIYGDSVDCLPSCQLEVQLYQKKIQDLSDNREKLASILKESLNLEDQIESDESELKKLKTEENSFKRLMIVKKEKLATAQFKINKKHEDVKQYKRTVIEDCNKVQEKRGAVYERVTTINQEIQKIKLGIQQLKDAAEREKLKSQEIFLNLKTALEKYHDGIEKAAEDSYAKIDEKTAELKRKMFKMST
Sequence of UniProt P15559 (P15559 whole entry, looked up): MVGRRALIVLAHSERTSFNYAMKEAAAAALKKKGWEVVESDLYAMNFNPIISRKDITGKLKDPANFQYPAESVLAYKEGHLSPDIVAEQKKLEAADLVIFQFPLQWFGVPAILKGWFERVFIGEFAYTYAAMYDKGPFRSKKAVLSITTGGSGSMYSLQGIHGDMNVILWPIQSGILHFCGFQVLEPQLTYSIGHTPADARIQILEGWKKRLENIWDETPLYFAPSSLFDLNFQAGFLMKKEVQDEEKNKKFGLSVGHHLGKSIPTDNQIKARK
Sequence of UniProt Q9NTK5 (Q9NTK5 whole entry, looked up): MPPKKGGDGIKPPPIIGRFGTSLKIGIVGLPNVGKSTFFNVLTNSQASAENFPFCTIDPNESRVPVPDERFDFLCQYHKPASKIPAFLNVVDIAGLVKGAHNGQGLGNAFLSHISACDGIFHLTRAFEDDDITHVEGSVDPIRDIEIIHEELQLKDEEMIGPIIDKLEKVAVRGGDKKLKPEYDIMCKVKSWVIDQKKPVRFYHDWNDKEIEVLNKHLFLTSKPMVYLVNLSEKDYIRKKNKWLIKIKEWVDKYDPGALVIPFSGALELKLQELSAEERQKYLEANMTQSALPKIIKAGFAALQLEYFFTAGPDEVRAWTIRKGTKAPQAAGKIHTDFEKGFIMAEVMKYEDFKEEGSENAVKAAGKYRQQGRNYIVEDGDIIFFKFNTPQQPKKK

Row | Target | log2 fold change (vemurafenib) | log2 fold change [1] | log2 fold change (barasertib) | log2 fold change [2] | log2 fold change (volasertib) | log2 fold change [3] | log2 fold change [4] | log2 fold change [5] | log2 fold change (saracatinib) | log2 fold change (sotrastaurin) | log2 fold change (alvocidib) | log2 fold change (Tubastatin A) | log2 fold change [6] | log2 fold change (defactinib) | log2 fold change [7] | log2 fold change (encorafenib) | log2 fold change [8] | log2 fold change (alisertib) | log2 fold change [9] | log2 fold change (gefitinib)
1 | NUP93 (UniProt Q8N1F7) | -0.001 | 0.014 | 0.036 | -0.069 | -0.094 | 0.044 | -0.048 | -0.079 | 0.013 | 0.028 | -0.006 | -0.085 | -0.013 | 0.023 | -0.097 | 0.029 | 0.027 | 0.01 | -0.007 | 0.014
2 | NSUN2 (UniProt Q08J23) | 0.028 | 0.004 | -0.006 | -0.032 | 0.004 | 0.037 | 0.081 | -0.022 | 0.006 | 0.005 | 0.019 | -0.097 | -0.018 | 0.007 | -0.024 | -0.011 | 0.096 | 0.014 | -0.007 | -0.02
3 | NUF2 (UniProt Q9BZD4) | -0.01 | 0.016 | 0.048 | -0.126 | -0.029 | 0.016 | -0.069 | -0.101 | 0.032 | 0.03 | 0 | -0.13 | 0.03 | 0.021 | -0.007 | 0.027 | 0.264 (active) | -0.012 | 0.013 | -0.033
4 | MRPS12 (UniProt O15235) | 0.062 | 0.035 | 0.003 | 0.045 | 0.011 | 0.001 | -0.038 | 0.001 | 0.016 | 0.028 | -0.015 | 0.026 | -0.021 | 0.015 | 0.067 | 0.011 | -0.168 | -0.027 | -0.053 | -0.032
5 | NELFA (UniProt Q9H3P2) | 0.015 | 0.02 | -0.005 | -0.016 | -0.083 | 0.007 | 0.037 | -0.037 | -0.013 | 0.029 | 0.036 | -0.139 | 0.022 | 0.056 | 0.051 | 0 | 0.025 | 0.006 | -0.006 | -0.015
6 | MSH6 (UniProt P52701) | 0.024 | 0.028 | 0.021 | -0.109 | -0.061 | 0.044 | -0.035 | -0.041 | -0.003 | 0.047 | -0.021 | -0.17 | 0.009 | 0.012 | -0.032 | 0.019 | 0.105 | 0.003 | -0.011 | -0.023
7 | OLA1 (UniProt Q9NTK5) | 0.025 | 0.001 | 0.012 | -0.047 | -0.029 | 0.04 | -0.135 | 0.035 | -0.003 | 0.026 | -0.002 | -0.095 | 0.019 | -0.029 | -0.02 | 0.008 | -0.004 | 0.017 | 0.011 | -0.026
8 | MYCBP (UniProt Q99417) | -0.001 | 0 | 0.16 | -0.003 | 0.044 | -0.007 | -0.589 (active) | 0.189 | 0.021 | 0.035 | -0.244 | 0.045 | -0.02 | 0.022 | -0.031 | 0.005 | -0.069 | 0.022 | -0.001 | -0.029
9 | MTA1 (UniProt Q13330) | -0.022 | 0.011 | 0.008 | -0.005 | -0.007 | -0.003 | 0.013 | -0.061 | 0.018 | 0.036 | 0.007 | -0.045 | 0.013 | 0.008 | -0.01 | -0.005 | 0.098 | -0.026 | 0.023 | -0.023
10 | PANK1 (UniProt Q8TE04) | 0.086 | 0.036 | 0.097 | -0.231 | -0.063 | 0.056 | 0.226 | -0.253 | 0 | 0.052 | 0.002 | 0.025 | 0.051 | -0.082 | -0.076 | 0.312 | 0.173 | 0.001 | -0.096 | 0.072
11 | PARP14 (UniProt Q460N5) | 0.067 | 0.062 | 0.038 | 0.007 | 0.001 | 0.003 | -0.08 | 0.075 | 0.119 | -0.058 | 0.009 | -0.238 | -0.15 | -0.007 | -0.09 | 0.021 | 0.082 | -0.127 | 0 | -0.014
12 | NEK9 (UniProt Q8TD19) | -0.001 | 0.054 | -0.008 | 0.004 | -0.01 | 0.004 | -0.046 | 0.048 | 0.035 | -0.016 | -0.062 | -0.062 | 0.193 | 0.08 | -0.009 | -0.018 | -0.008 | -0.048 | -0.01 | -0.039
13 | MRPS31 (UniProt Q92665) | 0.043 | -0.001 | -0.011 | 0.041 | -0.004 | -0.026 | -0.046 | 0.034 | 0.014 | 0.021 | -0.023 | 0.002 | -0.029 | 0.024 | 0.018 | 0.006 | -0.02 | 0.007 | -0.017 | -0.014
14 | PAFAH1B3 (UniProt Q15102) | -0.008 | 0.002 | 0.119 | -0.061 | -0.067 | 0.031 | -0.04 | -0.021 | 0.013 | -0.009 | 0.005 | -0.067 | 0.019 | 0.065 | -0.017 | -0.016 | 0.212 (active) | 0.058 | -0.022 | -0.02
15 | OCRL (UniProt Q01968) | 0.168 | 0.014 | 0.04 | 0.018 | -0.057 | -0.032 | -0.074 | 0.049 | 0.027 | 0.019 | -0.002 | -0.105 | 0.074 | 0.123 | -0.051 | 0.045 | -0.006 | 0.016 | -0.082 | 0.049
16 | NQO1 (UniProt P15559) | -0.014 | 0.026 | 0.163 | -0.097 | -0.082 | -0.023 | -0.067 | -0.035 | 0.155 | 0.034 | 0.007 | -0.079 | 0.068 | 0.003 | -0.111 | 0.043 | 0.159 | -0.001 | -0.042 | 0.009
